# Like-named read-outs stand apart in the source and are kept apart here.
# Legend:
# PRKAA2 = settings: read-out: apparent Kd, n = 1
# PRKD2 = settings: read-out: apparent Kd, n = 1
substance,measurement,setting,value
Lestaurtinib,potency estimated from few doses,"PRKAA2; compound concentrations:100 nM and 1000 nM (sheet 'Lestaurtinib' of Supplementary Table 1),run:Lestaurtinib_02496_R2,Plate:MR013",0.598 µM
same,potency estimated from few doses,"PRKAA2; compound concentrations:100 nM and 1000 nM (sheet 'Lestaurtinib' of Supplementary Table 1),run:Lestaurtinib_02496_R3,Plate:MR013",0.785 µM
same,potency estimated from few doses,"PRKAA2; compound concentrations:100 nM and 1000 nM (sheet 'Lestaurtinib' of Supplementary Table 1),run:Lestaurtinib_02572_R1,Plate:MR015",0.617 µM
same,potency estimated from few doses,"PRKAA2; compound concentrations:100 nM and 1000 nM (sheet 'Lestaurtinib' of Supplementary Table 1),run:Lestaurtinib_02572_R2,Plate:MR015",1.33 µM
same,potency estimated from few doses,"PRKAA2; compound concentrations:100 nM and 1000 nM (sheet 'Lestaurtinib' of Supplementary Table 1),run:Lestaurtinib_02572_R3,Plate:MR015",1.4 µM
same,potency estimated from few doses,"PRKAA2; compound concentrations:100 nM and 1000 nM (sheet 'Lestaurtinib' of Supplementary Table 1),run:Lestaurtinib_02577_R2,Plate:MR016",1.21 µM
same,potency estimated from few doses,"PRKAA2; compound concentrations:100 nM and 1000 nM (sheet 'Lestaurtinib' of Supplementary Table 1),run:Lestaurtinib_02577_R3,Plate:MR016",0.924 µM
same,potency estimated from few doses,"PRKAA2; compound concentrations:100 nM and 1000 nM (sheet 'Lestaurtinib' of Supplementary Table 1),run:Lestaurtinib_02584_R1,Plate:MR017",1.41 µM
same,potency estimated from few doses,"PRKAA2; compound concentrations:100 nM and 1000 nM (sheet 'Lestaurtinib' of Supplementary Table 1),run:Lestaurtinib_02584_R3,Plate:MR017",1.53 µM
same,potency estimated from few doses,"PRKAA2; compound concentrations:100 nM and 1000 nM (sheet 'Lestaurtinib' of Supplementary Table 1),run:Lestaurtinib_02601_R1,Plate:MR018",0.805 µM
same,potency estimated from few doses,"PRKAA2; compound concentrations:100 nM and 1000 nM (sheet 'Lestaurtinib' of Supplementary Table 1),run:Lestaurtinib_02601_R2,Plate:MR018",0.71 µM
same,potency estimated from few doses,"PRKAA2; compound concentrations:100 nM and 1000 nM (sheet 'Lestaurtinib' of Supplementary Table 1),run:Lestaurtinib_02606_R2,Plate:MR019",0.749 µM
same,potency estimated from few doses,"PRKAA2; compound concentrations:100 nM and 1000 nM (sheet 'Lestaurtinib' of Supplementary Table 1),run:Lestaurtinib_02606_R3,Plate:MR019",0.736 µM
same,potency estimated from few doses,"PRKAA2; compound concentrations:100 nM and 1000 nM (sheet 'Lestaurtinib' of Supplementary Table 1),run:Lestaurtinib_02624_R1,Plate:MR020",0.849 µM
same,potency estimated from few doses,"PRKAA2; compound concentrations:100 nM and 1000 nM (sheet 'Lestaurtinib' of Supplementary Table 1),run:Lestaurtinib_02624_R2,Plate:MR020",0.711 µM
same,potency estimated from few doses,"PRKAA2; compound concentrations:100 nM and 1000 nM (sheet 'Lestaurtinib' of Supplementary Table 1),run:Lestaurtinib_02624_R3,Plate:MR020",0.877 µM
same,potency estimated from few doses,"PRKAA2; compound concentrations:100 nM and 1000 nM (sheet 'Lestaurtinib' of Supplementary Table 1),run:Lestaurtinib_02724_R2,Plate:MR021",0.803 µM
same,potency estimated from few doses,"PRKAA2; compound concentrations:100 nM and 1000 nM (sheet 'Lestaurtinib' of Supplementary Table 1),run:Lestaurtinib_02724_R3,Plate:MR021",0.946 µM
same,potency estimated from few doses,"PRKAA2; compound concentrations:100 nM and 1000 nM (sheet 'Lestaurtinib' of Supplementary Table 1),run:Lestaurtinib_02748_R1,Plate:MR024",0.752 µM
same,potency estimated from few doses,"PRKAA2; compound concentrations:100 nM and 1000 nM (sheet 'Lestaurtinib' of Supplementary Table 1),run:Lestaurtinib_02748_R3,Plate:MR024",0.559 µM
same,potency estimated from few doses,"PRKAA2; compound concentrations:100 nM and 1000 nM (sheet 'Lestaurtinib' of Supplementary Table 1),run:Lestaurtinib_02752_R2,Plate:MR025",0.851 µM
same,potency estimated from few doses,"PRKAA2; compound concentrations:100 nM and 1000 nM (sheet 'Lestaurtinib' of Supplementary Table 1),run:Lestaurtinib_02752_R3,Plate:MR025",0.786 µM
same,potency estimated from few doses,"PRKAA2; compound concentrations:100 nM and 1000 nM (sheet 'Lestaurtinib' of Supplementary Table 1),run:Lestaurtinib_02765_R1,Plate:MR026",0.911 µM
same,potency estimated from few doses,"PRKAA2; compound concentrations:100 nM and 1000 nM (sheet 'Lestaurtinib' of Supplementary Table 1),run:Lestaurtinib_02765_R2,Plate:MR026",0.741 µM
same,potency estimated from few doses,"PRKAA2; compound concentrations:100 nM and 1000 nM (sheet 'Lestaurtinib' of Supplementary Table 1),run:Lestaurtinib_02766_R1,Plate:MR027",0.782 µM
same,potency estimated from few doses,"PRKAA2; compound concentrations:100 nM and 1000 nM (sheet 'Lestaurtinib' of Supplementary Table 1),run:Lestaurtinib_02766_R2,Plate:MR027",0.0964 µM
same,potency estimated from few doses,"PRKAA2; compound concentrations:100 nM and 1000 nM (sheet 'Lestaurtinib' of Supplementary Table 1),run:Lestaurtinib_02766_R3,Plate:MR027",0.669 µM
same,potency estimated from few doses,"PRKAA2; compound concentrations:100 nM and 1000 nM (sheet 'Lestaurtinib' of Supplementary Table 1),run:Lestaurtinib_02768_R3,Plate:MR028",0.518 µM
same,potency estimated from few doses,"PRKAA2; compound concentrations:100 nM and 1000 nM (sheet 'Lestaurtinib' of Supplementary Table 1),run:Lestaurtinib_02795_R2,Plate:MR022",0.783 µM
same,potency estimated from few doses,"PRKAA2; compound concentrations:100 nM and 1000 nM (sheet 'Lestaurtinib' of Supplementary Table 1),run:Lestaurtinib_02795_R3,Plate:MR022",0.86 µM
same,potency estimated from few doses,"PRKAA2; compound concentrations:100 nM and 1000 nM (sheet 'Lestaurtinib' of Supplementary Table 1),run:Lestaurtinib_02802_R1,Plate:MR029",0.713 µM
same,potency estimated from few doses,"PRKAA2; compound concentrations:100 nM and 1000 nM (sheet 'Lestaurtinib' of Supplementary Table 1),run:Lestaurtinib_02802_R2,Plate:MR029",0.472 µM
same,potency estimated from few doses,"PRKAA2; compound concentrations:100 nM and 1000 nM (sheet 'Lestaurtinib' of Supplementary Table 1),run:Lestaurtinib_02802_R3,Plate:MR029",0.0749 µM
same,potency estimated from few doses,"PRKAA2; compound concentrations:100 nM and 1000 nM (sheet 'Lestaurtinib' of Supplementary Table 1),run:Lestaurtinib_02896_R2,Plate:MR030",1.8 µM
same,potency estimated from few doses,"PRKAA2; compound concentrations:100 nM and 1000 nM (sheet 'Lestaurtinib' of Supplementary Table 1),run:Lestaurtinib_02896_R3,Plate:MR030",0.761 µM
same,potency estimated from few doses,"PRKAA2; compound concentrations:100 nM and 1000 nM (sheet 'Lestaurtinib' of Supplementary Table 1),run:Lestaurtinib_03172_R1,Plate:MR031",0.796 µM
same,potency estimated from few doses,"PRKAA2; compound concentrations:100 nM and 1000 nM (sheet 'Lestaurtinib' of Supplementary Table 1),run:Lestaurtinib_03172_R2,Plate:MR031",0.564 µM
same,potency estimated from few doses,"PRKAA2; compound concentrations:100 nM and 1000 nM (sheet 'Lestaurtinib' of Supplementary Table 1),run:Lestaurtinib_03172_R3,Plate:MR031",0.696 µM
same,potency estimated from few doses,"PRKAA2; compound concentrations:100 nM and 1000 nM (sheet 'Lestaurtinib' of Supplementary Table 1),run:Lestaurtinib_03252_R1,Plate:MR032",1.21 µM
same,potency estimated from few doses,"PRKAA2; compound concentrations:100 nM and 1000 nM (sheet 'Lestaurtinib' of Supplementary Table 1),run:Lestaurtinib_03252_R2,Plate:MR032",0.0261 µM
same,potency estimated from few doses,"PRKD2; compound concentrations:100 nM and 1000 nM (sheet 'Lestaurtinib' of Supplementary Table 1),run:Lestaurtinib_02339_R1,Plate:MR001",0.0416 µM
same,potency estimated from few doses,"PRKD2; compound concentrations:100 nM and 1000 nM (sheet 'Lestaurtinib' of Supplementary Table 1),run:Lestaurtinib_02339_R3,Plate:MR001",0.0393 µM
